From PubChem BioAssay (NCI)
This is part of a sample that, as a whole, favours compounds with a hit. Of some 79,000 tested, about 15% had one in any assay. The source made the active and inactive calls. Rule as the data show it: active = growth inhibition above about 70%; inactive = the rest.

Key:
[1] = NCI Yeast Anticancer Drug Screen. Data for the rad52 strain (AID 147);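 also: 0% = growth of vehicle-treated control cultures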; conditions: S. cerevisiae rad52 mutant growth inhibition, stronger effect = higher value
Summary of the method: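 Growth of repair-deficient yeast cells was compared between compound-treated and vehicle-treated cultures to give percent inhibition.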

[2] = NCI Yeast Anticancer Drug Screen. Data for the wt1 strain (AID 149);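 also: 0% = growth of vehicle-treated wt1 cultures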; conditions: S. cerevisiae wt1 strain (SPY 50644) growth inhibition, stronger effect = higher value
Summary of the method: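 The wt1 strain was treated with compounds, and growth was compared with vehicle-treated cultures to give inhibition.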

[3] = NCI Yeast Anticancer Drug Screen. Data for the rad50EPP+ strain (AID 151);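 also: 0% = growth of vehicle-treated control cultures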; conditions: S. cerevisiae rad50 mutant strain, stronger effect = higher value
Summary of the method: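 Measured: growth inhibition of rad50EPP+ yeast. Reference: vehicle-treated controls. Screen uses strains with defined genetic alterations in DNA damage repair or cell cycle control.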

[4] = NCI Yeast Anticancer Drug Screen. Data for the mgt1 strain (AID 153); conditions: S. cerevisiae mgt1 mutant growth inhibition, stronger effect = higher value
Summary of the method: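 Compounds were applied to mgt1 mutant yeast, and growth was then compared against vehicle-treated control cultures to give percent inhibition.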

[5] = NCI Yeast Anticancer Drug Screen. Data for the rad50 strain (AID 155);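 also: 0% = growth of vehicle-only cultures of the same strain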; conditions: S. cerevisiae rad50 strain growth inhibition, stronger effect = higher value
Summary of the method: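 Cells are treated with compound, grown, and their growth is then scored against vehicle-only cultures of the same repair-deficient yeast strain.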

[6] = NCI Yeast Anticancer Drug Screen. Data for the mec2-1 strain (AID 157); conditions: S. cerevisiae mec2-1 strain, stronger effect = higher value
Summary of the method: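 Compounds were applied to mec2-1 yeast cells. Their growth was then compared with that of vehicle-treated cultures to give growth inhibition.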

[7] = NCI Yeast Anticancer Drug Screen. Data for the rad14 strain (AID 159);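 also: 0% = growth of vehicle-treated control cultures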; conditions: S. cerevisiae rad14 strain growth inhibition, stronger effect = higher value
Summary of the method: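 Readout: yeast growth inhibition, referenced to vehicle-only cultures. Strain bears a defined alteration in DNA damage repair.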

[8] = NCI Yeast Anticancer Drug Screen. Data for the sgs1 mgt1 strain (AID 161);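 also: 0% = growth of cultures given vehicle only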; conditions: S. cerevisiae sgs1 mgt1 strain, stronger effect = higher value
Summary of the method: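 Yeast cells carrying a defined DNA-repair defect were exposed to test compounds. Growth inhibition was measured relative to vehicle-treated controls.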

[9] = NCI Yeast Anticancer Drug Screen. Data for the CLN2oe strain (AID 163);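 also: 0% = growth of vehicle-only control cultures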; conditions: S. cerevisiae CLN2oe strain, stronger effect = higher value
Summary of the method: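 Cells of an engineered yeast line with disturbed cell-cycle regulation are treated with compound. Inhibition of growth is then calculated relative to the vehicle-treated reference.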

[10] = NCI Yeast Anticancer Drug Screen. Data for the cln2 rad14 strain (AID 165);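 also: 0% = growth equal to vehicle treated cultures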; conditions: S. cerevisiae cln2 rad14 strain, stronger effect = higher value
Summary of the method: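 Strain: cln2 rad14 yeast, altered in cell cycle control and DNA damage repair. Read-out: growth inhibition vs vehicle.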

[11] = NCI Yeast Anticancer Drug Screen. Data for the bub3 strain (AID 167); conditions: S. cerevisiae bub3 mutant strain, stronger effect = higher value
Summary of the method: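 Part of a panel of yeast mutants defective in DNA damage repair or cell cycle regulation. Each strain is grown with compound, and inhibition is calculated relative to solvent-treated cultures.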

[12] = NCI Yeast Anticancer Drug Screen. Data for the wt2 strain (AID 169);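 also: 0% = growth of vehicle-treated yeast cultures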; conditions: S. cerevisiae wt2 strain growth inhibition, stronger effect = higher value
Summary of the method: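 Growth of compound-treated yeast is measured and expressed as inhibition relative to vehicle-only controls.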

[13] = NCI Yeast Anticancer Drug Screen. Data for the mlh1 strain (AID 171);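 also: 0% = growth of vehicle-treated control cultures of the same strain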; conditions: S. cerevisiae mlh1 strain growth inhibition, stronger effect = higher value
Summary of the method: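 Test agents were incubated with yeast bearing a defined DNA damage repair or cell cycle control alteration; values are growth inhibition normalised to vehicle-treated cultures.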

[14] = NCI Yeast Anticancer Drug Screen. Data for the sgs1 strain (AID 173);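 also: 0% = growth of vehicle-only control cultures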; conditions: S. cerevisiae sgs1 mutant, stronger effect = higher value
Summary of the method: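 Strain with an altered DNA repair or cell cycle pathway exposed to compound. Growth then measured. Value = inhibition versus vehicle control.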

[15] = NCI Yeast Anticancer Drug Screen. Data for the mlh1 rad18 strain (AID 175); conditions: S. cerevisiae mlh1 rad18 strain growth inhibition, stronger effect = higher value
Summary of the method: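 A repair-deficient yeast strain is exposed to test compound, and growth is scored relative to vehicle-treated controls.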

[16] = NCI Yeast Anticancer Drug Screen. Data for the rad18 strain (AID 177); conditions: S. cerevisiae rad18 mutant growth inhibition, stronger effect = higher value
Summary of the method: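 DNA-repair-defective yeast; compound treatment; growth inhibition scored against vehicle.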

[17] = at 5.0 µM (retest, dose inferred, filed as 0.5)
[18] = at 50.0 µM (retest, dose inferred, filed as 5.0)

Measured: growth inhibition

NC(N)=N/N=C\c1c2ccccc2cc2ccccc12
active: [1]; at 100.0 µM 94% | [2]; at 100.0 µM 95% | [4]; at 100.0 µM 95% | [5]; at 100.0 µM 94% | [6]; at 100.0 µM 93% | [7]; at 100.0 µM 95% | [9]; at 100.0 µM 78% | [11]; at 100.0 µM 75% | [12]; at 100.0 µM 96% | [13]; at 100.0 µM 93% | [14]; at 100.0 µM 93% | [15]; [18] 81% | [15]; at 50.0 µM 72.7% | [16]; at 100.0 µM 95%
inactive: [1]; at 1.2 µM -73% | [1]; at 3.7 µM -78% | [1]; at 11.0 µM -50% | [1]; at 33.0 µM 27% | [2]; at 1.2 µM -38% | [2]; at 3.7 µM -29% | [2]; at 11.0 µM -29% | [2]; at 33.0 µM -27% | [3]; at 1.2 µM -28% | [3]; at 3.7 µM -20% | [3]; at 11.0 µM -7% | [3]; at 33.0 µM 6% | [3]; at 100.0 µM 23% | [4]; at 1.2 µM -38% | [4]; at 3.7 µM -54% | [4]; at 11.0 µM -34% | [4]; at 33.0 µM 3% | [5]; at 1.2 µM -16% | [5]; at 3.7 µM -17% | [5]; [17] 22% | [5]; at 11.0 µM -8% | [5]; at 33.0 µM 36% | [5]; [18] 66% | [5]; at 50.0 µM 17.1% | [6]; at 1.2 µM -58% | [6]; at 3.7 µM -37% | [6]; [17] 18% | [6]; at 11.0 µM -45% | [6]; at 33.0 µM -10% | [6]; [18] 42% | [6]; at 50.0 µM 36.9% | [7]; at 1.2 µM -50% | [7]; at 3.7 µM -41% | [7]; at 11.0 µM -45% | [7]; at 33.0 µM 9% | [8]; [17] 8% | [8]; [18] 47% | [8]; at 50.0 µM 33.6% | [9]; at 1.2 µM -29% | [9]; at 3.7 µM 6% | [9]; at 11.0 µM -4% | [9]; at 33.0 µM 18% | [10]; [17] -2% | [10]; [18] 25% | [10]; at 50.0 µM 1.85% | [11]; at 1.2 µM -43% | [11]; at 3.7 µM -55% | [11]; [17] 3% | [11]; at 11.0 µM -59% | [11]; at 33.0 µM -44% | [11]; [18] 14% | [11]; at 50.0 µM 21% | [12]; at 1.2 µM -47% | [12]; at 3.7 µM -64% | [12]; at 11.0 µM -59% | [12]; at 33.0 µM -35% | [13]; at 1.2 µM -61% | [13]; at 3.7 µM -45% | [13]; at 11.0 µM -44% | [13]; at 33.0 µM 11% | [14]; at 1.2 µM -25% | [14]; at 3.7 µM -31% | [14]; at 11.0 µM -44% | [14]; at 33.0 µM -1% | [15]; [17] 29% | [16]; at 1.2 µM -74% | [16]; at 3.7 µM -68% | [16]; at 11.0 µM -51% | [16]; at 33.0 µM -30%
